Measurements reported in ChEMBL document CHEMBL3988442, “University of Dundee, Small-Polar-MMV Screening Library” (2021).
The whole screen tested about 48,000 compounds, of which about 13,000 (27%) showed an effect of 50% or more. The list shows a part of the results.

Tested on: Wolbachia pipientis
Assay: Anti-Wolbachia Cell-Based Screen
Format: functional
Parameters: scale not given: in the data most compounds retested in dose-response had high values
Settings: 5 µM

| SMILES | Percent Effect |
| --- | --- |
| Cc1ccccc1C1(C(=O)N2CCOC(C)C2)CCOCC1 (centres undefined) | -22.89% |
| COCC(=O)N1CCN(CCn2cccn2)c2nc(C)ccc2C1.O=C(O)C(F)(F)F | 116.6% |
| COc1ccccc1C(O)Cn1cc(C(=O)NCc2ccco2)nn1 (centres undefined) | -0.6679% |
| Cn1ncc2c(NCCOc3ccc(F)cc3)nc(C3CCCC3)nc21 | 8.04% |
| Cc1cccc(CC(=O)NC2CCN(C(=O)NC(C)(C)C)CC2)c1 | 5.736% |
| CN(Cc1cccs1)C(=O)CN1CCCC1Cn1cncn1 (centres undefined) | 4.485% |
| Cc1cccn2c(CNC(C)CCc3ccc(O)cc3)cnc12 (centres undefined) | -2.833% |
| Cc1ncsc1CCN(C)Cc1cc2n(n1)CCN(S(C)(=O)=O)C2 | 0.3281% |
| CCCS(=O)(=O)N1CCC(NC(=O)c2cc(C)c(CC)s2)CC1 | 4.17% |
| CN(C)C(=O)c1n[nH]c2c1CN(CC1CCCCC1)C2.O=C(O)C(F)(F)F.O=C(O)C(F)(F)F | 93.81% |
| CC(=O)N1CCN(Cc2ccc(F)cc2)CC2(CC(=O)N(C)C2)C1.O=C(O)C(F)(F)F (centres undefined) | 98.03% |
| CCCc1nc(CN2CCOC(Cn3cncn3)C2)cs1 (centres undefined) | 112.9% |
| CCC(=O)Nc1cccc(OCC(=O)N(C)Cc2nccn2CC)c1 | -14.09% |
| CN(Cc1ccncn1)C(=O)c1cccc(CCC(C)(C)O)c1 | -19.37% |
| CCCS(=O)(=O)N1C[C@@H]2CN(Cc3ccoc3)CCO[C@@H]2C1.O=C(O)C(F)(F)F | 45.1% |
| CCc1c(C)sc(NC(=O)CN2CCOCC2)c1C(=O)OC | 123.3% |
| CC(NC(=O)Cc1cccs1)c1nnc2n1CCCCC2 (centres undefined) | -4.411% |
| COC(=O)CCC(=O)N1CCC2(CN(Cc3cccc(Cl)c3)C2)C1 | 11.86% |
| Cc1nn(C)c(C)c1NC(=O)CNC(c1ccccc1)C1CCCC1 (centres undefined) | -3.756% |
| COc1cc(C(C)NCc2ncccc2C)ccc1SC(F)F (centres undefined) | -24.97% |

| SMILES | Percent Effect |
| --- | --- |
| Cc1cc(C)n(C2CN(CC(O)c3ccc4c(c3)OCO4)C2)n1 (centres undefined) | -2.648% |
| CN1Cc2c(C(=O)NCC3CCCO3)ncn2-c2ccccc2S1(=O)=O (centres undefined) | 113.6% |
| CC(NC(=O)Nc1nccs1)c1cccnc1 (centres undefined) | -1.338% |
| CN(C)CCO[C@H]1C[C@@H](O)C12CCN(c1nccc3ccccc13)CC2 | -5.816% |
| CNS(=O)(=O)CCNCC1(O)CCCN(CCC2CCCCC2)C1=O (centres undefined) | 1.698% |
| C[C@@H]1CN(C(=O)C2(Cn3cccn3)CC2)CC[C@@]1(O)C1CCOCC1 | 103.7% |
| CCCN1CCC(Cc2nn3c(C(C)C)nnc3s2)CC1 | -24.84% |
| CN(Cc1cnn(C)c1)C(=O)c1cc2ccccc2c(=O)[nH]1 | -10.85% |
| O=C1NCCN1C1CCN(CCc2cccs2)CC1 | 3.932% |
| Cc1nc(NC(=O)c2c(-n3cnnn3)sc3c2CCCC3)sc1C | 119.6% |
| COC(=O)N1CCCCC1C(=O)N1CCN(c2ncccc2C)CC1 (centres undefined) | -6.544% |
| Cc1cc(S(=O)(=O)N2CCC(S(C)(=O)=O)C2)ccc1F (centres undefined) | 74.96% |
| CC1CCCN(C(=O)Cn2cc(I)cn2)C1 (centres undefined) | 2.299% |
| Cc1nc(CN2CCC(N(C)Cc3nnc(C4CC4)n3C)C2)oc1C (centres undefined) | 102.1% |
| O=C(Cc1cccc(F)c1)NCCNCC1CNc2ccnn2C1 (centres undefined) | 0.2613% |
| Cc1cccc(CN2CCCC3(CCN(CC(=O)N(C)C)C3=O)C2)n1.O=C(O)C(F)(F)F (centres undefined) | -13.27% |
| CC(C)NC[C@@]1(COc2ccccc2)C[C@@H](O)[C@@H](O)C1.Cl | 3.998% |
| CC(CCSc1ccccc1)N1CCN(C(=O)c2cccs2)CC1 (centres undefined) | 0.564% |
| NC(=O)CCn1cc(CNCc2csc(N)n2)c2ccccc21 | -0.3339% |
| COc1ccc(S(=O)(=O)NCC(C)(O)c2cccs2)cc1Cl (centres undefined) | 0.9761% |

| SMILES | Percent Effect |
| --- | --- |
| CCCN(CC(F)F)C(=O)CCc1c(C)nc2cc(O)nn2c1C | 131.4% |
| CN(C)CCn1cc(NC(=O)NC(C)(C)c2nccs2)cn1 | -14.78% |
| CCN(Cc1nc2c(cnn2C)c(=O)[nH]1)Cc1ccccc1Cl | 128.5% |
| FC(F)(F)c1cc(NCCCn2cccn2)nc(-c2cccnc2)n1 | 19.81% |
| CCn1ccnc1CN1CCCn2nc(CNC(=O)C3CCC3)cc2C1 | 17.11% |
| O=C(CCOc1ccccc1F)N1CCC(O)CC1 | 96.9% |
| O=C(O)C(F)(F)F.O=C(O)C(F)(F)F.c1cncc(-c2ncnc3c2CCN(Cc2ccsc2)CC3)c1 | 91.57% |
| NC(=O)C1CCN(Cn2nc(-c3ccccc3)oc2=O)CC1 | -3.823% |
| Cc1[nH]c(-c2ccccc2)nc1C(=O)N1CCC2(CCCO2)CC1 | -0.5796% |
| COc1ccccc1OC1(C(=O)O)CCN(c2ccccn2)CC1 | -33.54% |
| COC(=O)c1cccn1C1CCN(Cc2cnc3ccccn23)CC1 | 132% |
| Cc1nsc(NC(=O)N2CCCCC2CCO)n1 (centres undefined) | 17.59% |
| CNc1ccc(CC2CCCN(C(=O)c3cnco3)C2)nn1 (centres undefined) | 129.2% |
| CC(C)c1cccc(-n2cc(O)c(C(=O)NCCCn3cccn3)n2)c1 | -4.081% |
| CC(C)COCCC(=O)Nc1cc(-n2nnnc2C2CC2)ccc1F | 3.649% |
| Cc1cnn(CCNCC(=O)Nc2ccc(Br)cn2)c1 | -4.986% |
| Cn1ccnc1CN1CCCC(CO)(CCc2ccccc2)C1 (centres undefined) | 4.446% |
| COc1ccc(-c2noc(C(N)CCSC)n2)cc1OC (centres undefined) | 100.4% |
| Cc1ccccc1C1(C(=O)NCCN2CCCC2)CCOCC1 | 3.645% |
